Holding throughout (experiment): PBM; 200 nM protein, PBS
Common to all, as to conditions: dsDNA, one strand shown

Experiment [1] deals with PRRX1 (Homo sapiens, UniProt P54821 80-166, F113S).
Experiment [2] addresses HOXA2 (Homo sapiens, UniProt O43364 129-215, R185T).
Experiment [3] concerns the target HOXD13 (Homo sapiens, UniProt P35453 263-343, T313R).
Experiment [4] addresses HOXA2 (Homo sapiens, UniProt O43364 129-215, R185K).
Experiment [5] deals with HOXD13 (Homo sapiens, UniProt P35453 263-343).
Sequence of HOXD13 (Homo sapiens, UniProt P35453 263-343) (P35453 263-343): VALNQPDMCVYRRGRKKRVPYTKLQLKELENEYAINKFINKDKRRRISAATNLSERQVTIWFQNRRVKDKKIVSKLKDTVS
Experiment [6] concerns the target HOXD13 (Homo sapiens, UniProt P35453 263-343, T313A).
Experiment [7] deals with HOXA2 (Homo sapiens, UniProt O43364 129-215, Y150S).
Sequence of HOXA2 (Homo sapiens, UniProt O43364 129-215, Y150S) (O43364 129-215 Y150S): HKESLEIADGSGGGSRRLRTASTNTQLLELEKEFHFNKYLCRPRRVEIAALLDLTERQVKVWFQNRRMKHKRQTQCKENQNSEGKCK
For experiment [8], the target named is NKX3-2 (Homo sapiens, UniProt P78367 192-278, P234S).
Sequence of NKX3-2 (Homo sapiens, UniProt P78367 192-278, P234S) (P78367 192-278 P234S): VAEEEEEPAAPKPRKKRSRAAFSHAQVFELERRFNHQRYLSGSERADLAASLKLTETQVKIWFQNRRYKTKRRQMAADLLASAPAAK
Experiment [9] addresses PRRX1 (Homo sapiens, UniProt P54821 80-166).
The target in experiment [10] is HOXA2 (Homo sapiens, UniProt O43364 129-215).
Sequence of HOXA2 (Homo sapiens, UniProt O43364 129-215) (O43364 129-215): as the sequence (O43364 129-215 Y150S) above, with S22Y counted along it
For experiment [11], the target named is NKX3-2 (Homo sapiens, UniProt P78367 192-278).
Sequence of NKX3-2 (Homo sapiens, UniProt P78367 192-278) (P78367 192-278): as the sequence (P78367 192-278 P234S) above, with S43P counted along it
The target of experiment [12] is ALX1 (Homo sapiens, UniProt Q15699 118-204, L144R).
Sequence of ALX1 (Q15699 118-204 L144R): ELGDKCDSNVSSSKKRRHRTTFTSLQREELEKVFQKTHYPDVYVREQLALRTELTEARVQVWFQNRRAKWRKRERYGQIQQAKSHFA
In experiment [13] the target is T1, NKX2-6 (Homo sapiens, UniProt A6NCS4 118-204, R150C).
T1 sequence: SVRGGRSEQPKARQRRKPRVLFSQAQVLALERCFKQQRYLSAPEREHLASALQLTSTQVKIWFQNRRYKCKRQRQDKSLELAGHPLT

The target of experiment [14] is PROP1 (Homo sapiens, UniProt O75360 56-141).
Sequence of PROP1 (Homo sapiens, UniProt O75360 56-141) (O75360 56-141): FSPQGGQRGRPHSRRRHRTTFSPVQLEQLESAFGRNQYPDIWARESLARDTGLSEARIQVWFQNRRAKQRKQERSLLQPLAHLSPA
The target in experiment [15] is PROP1 (Homo sapiens, UniProt O75360 56-141, R99H).
Sequence of PROP1 (Homo sapiens, UniProt O75360 56-141, R99H) (O75360 56-141 R99H): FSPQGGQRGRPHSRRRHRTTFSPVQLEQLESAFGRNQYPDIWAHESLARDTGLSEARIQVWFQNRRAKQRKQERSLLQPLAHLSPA
For experiment [16], the target named is PROP1 (Homo sapiens, UniProt O75360 56-141, F88S).
Sequence of PROP1 (Homo sapiens, UniProt O75360 56-141, F88S) (O75360 56-141 F88S): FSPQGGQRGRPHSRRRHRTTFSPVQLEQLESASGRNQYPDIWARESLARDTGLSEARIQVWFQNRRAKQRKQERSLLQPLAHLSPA
Experiment [17] addresses VAX1 (Homo sapiens, UniProt Q5SQQ9 86-172).
Experiment [18] has as its target VAX1 (Homo sapiens, UniProt Q5SQQ9 86-172, T142I).
Experiment [19] addresses VAX1 (Homo sapiens, UniProt Q5SQQ9 86-172, K157R).
In experiment [20] the target is CRX (Homo sapiens, UniProt O43186 26-111, R41L).
Sequence of CRX (O43186 26-111 R41L): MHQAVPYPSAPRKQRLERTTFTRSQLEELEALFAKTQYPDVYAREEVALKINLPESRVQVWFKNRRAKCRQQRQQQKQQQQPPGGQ

Sequence of PRRX1 (Homo sapiens, UniProt P54821 80-166) (P54821 80-166): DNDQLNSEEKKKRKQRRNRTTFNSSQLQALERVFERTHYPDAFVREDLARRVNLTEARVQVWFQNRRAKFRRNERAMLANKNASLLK
Sequence of PRRX1 (Homo sapiens, UniProt P54821 80-166, F113S) (P54821 80-166 F113S): as the sequence (P54821 80-166) above, with F34S counted along it
Sequence of HOXD13 (Homo sapiens, UniProt P35453 263-343, T313A) (P35453 263-343 T313A): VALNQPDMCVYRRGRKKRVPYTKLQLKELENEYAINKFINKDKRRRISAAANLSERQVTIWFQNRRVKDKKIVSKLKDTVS
Sequence of HOXD13 (Homo sapiens, UniProt P35453 263-343, T313R) (P35453 263-343 T313R): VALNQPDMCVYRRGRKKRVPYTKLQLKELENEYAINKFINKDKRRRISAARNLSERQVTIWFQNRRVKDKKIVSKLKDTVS
Sequence of VAX1 (Homo sapiens, UniProt Q5SQQ9 86-172) (Q5SQQ9 86-172): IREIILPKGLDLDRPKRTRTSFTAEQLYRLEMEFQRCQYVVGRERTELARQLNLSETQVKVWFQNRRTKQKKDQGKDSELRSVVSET
Sequence of HOXA2 (Homo sapiens, UniProt O43364 129-215, R185K) (O43364 129-215 R185K): as the sequence (O43364 129-215 Y150S) above, with S22Y, R57K counted along it
Sequence of VAX1 (Homo sapiens, UniProt Q5SQQ9 86-172, T142I) (Q5SQQ9 86-172 T142I): as the sequence (Q5SQQ9 86-172) above, with T57I counted along it
Sequence of HOXA2 (Homo sapiens, UniProt O43364 129-215, R185T) (O43364 129-215 R185T): as the sequence (O43364 129-215 Y150S) above, with S22Y, R57T counted along it
Sequence of VAX1 (Homo sapiens, UniProt Q5SQQ9 86-172, K157R) (Q5SQQ9 86-172 K157R): as the sequence (Q5SQQ9 86-172) above, with K72R counted along it

Regarding GCTCGGCC, the binding signal is 9.12 upbm affinity estimate (log intensity, higher = more binding, comparable within an allelic series) in experiment [1]; 7.15 upbm affinity estimate (log intensity, higher = more binding, comparable within an allelic series) in experiment [2]; 9.46 upbm affinity estimate (log intensity, higher = more binding, comparable within an allelic series) in experiment [3]; 10.3 upbm affinity estimate (log intensity, higher = more binding, comparable within an allelic series) in experiment [4]; 9.56 upbm affinity estimate (log intensity, higher = more binding, comparable within an allelic series) in experiment [5]; 9.62 upbm affinity estimate (log intensity, higher = more binding, comparable within an allelic series) in [6]. Moreover, the binding signal is 10.3 upbm affinity estimate (log intensity, higher = more binding, comparable within an allelic series) in [7]; 10.3 upbm affinity estimate (log intensity, higher = more binding, comparable within an allelic series) in experiment [8]; 9.13 upbm affinity estimate (log intensity, higher = more binding, comparable within an allelic series) in experiment [9]; 6.97 upbm affinity estimate (log intensity, higher = more binding, comparable within an allelic series) in experiment [10]; 10.3 upbm affinity estimate (log intensity, higher = more binding, comparable within an allelic series) in [11].

Turning to TTAATCAA, the binding signal in experiment [1] was 11.1 upbm affinity estimate (log intensity, higher = more binding, comparable within an allelic series); in experiment [12] it was 11.2 upbm affinity estimate (log intensity, higher = more binding, comparable within an allelic series); in [9], 13.3 upbm affinity estimate (log intensity, higher = more binding, comparable within an allelic series).

Turning to GTCCCCCA, the binding signal in experiment [1] was 9.39 upbm affinity estimate (log intensity, higher = more binding, comparable within an allelic series); in experiment [13], 9.42 upbm affinity estimate (log intensity, higher = more binding, comparable within an allelic series); in experiment [9], 9.22 upbm affinity estimate (log intensity, higher = more binding, comparable within an allelic series).

With GCCCGTCC, the binding signal in experiment [1] was 9.26 upbm affinity estimate (log intensity, higher = more binding, comparable within an allelic series); in experiment [14], 6.49 upbm affinity estimate (log intensity, higher = more binding, comparable within an allelic series); in [15] it was 6.5 upbm affinity estimate (log intensity, higher = more binding, comparable within an allelic series); in experiment [16], 6.38 upbm affinity estimate (log intensity, higher = more binding, comparable within an allelic series); in experiment [9], 8.92 upbm affinity estimate (log intensity, higher = more binding, comparable within an allelic series).

For the sequence CCGTGTCC, the binding signal in experiment [1] is 9.3 upbm affinity estimate (log intensity, higher = more binding, comparable within an allelic series); in experiment [17], 6.98 upbm affinity estimate (log intensity, higher = more binding, comparable within an allelic series); in [18], 7.18 upbm affinity estimate (log intensity, higher = more binding, comparable within an allelic series); in [9], 9.13 upbm affinity estimate (log intensity, higher = more binding, comparable within an allelic series); in experiment [19], 6.99 upbm affinity estimate (log intensity, higher = more binding, comparable within an allelic series).

On to ACTGTTAT, for which the binding signal in experiment [1] is 10.2 upbm affinity estimate (log intensity, higher = more binding, comparable within an allelic series); in experiment [14], 8.21 upbm affinity estimate (log intensity, higher = more binding, comparable within an allelic series); in experiment [15], 7.73 upbm affinity estimate (log intensity, higher = more binding, comparable within an allelic series); in experiment [16], 7.48 upbm affinity estimate (log intensity, higher = more binding, comparable within an allelic series); in experiment [9], 11.4 upbm affinity estimate (log intensity, higher = more binding, comparable within an allelic series).

Take CATAAATC: the binding signal in [1] is 10.2 upbm affinity estimate (log intensity, higher = more binding, comparable within an allelic series); in experiment [3], 10.7 upbm affinity estimate (log intensity, higher = more binding, comparable within an allelic series); in experiment [5], 11.8 upbm affinity estimate (log intensity, higher = more binding, comparable within an allelic series); in experiment [6], 11.5 upbm affinity estimate (log intensity, higher = more binding, comparable within an allelic series); in experiment [9], 11.5 upbm affinity estimate (log intensity, higher = more binding, comparable within an allelic series).

As for AGTGGTAA, the binding signal was 10 upbm affinity estimate (log intensity, higher = more binding, comparable within an allelic series) in experiment [1]; 9.41 upbm affinity estimate (log intensity, higher = more binding, comparable within an allelic series) in [17]; 11.2 upbm affinity estimate (log intensity, higher = more binding, comparable within an allelic series) in [9].

With CTATAATC, the binding signal in experiment [1] is 10.5 upbm affinity estimate (log intensity, higher = more binding, comparable within an allelic series); in experiment [20], 12.5 upbm affinity estimate (log intensity, higher = more binding, comparable within an allelic series); in [9], 12.5 upbm affinity estimate (log intensity, higher = more binding, comparable within an allelic series).

The values above are taken from paper PMC11006913.
